KB-3-1 cytotox – qHTS assay for MDR1-selective chemotherapeutics: Primary screen using the parental adenocarcinoma cell KB-3-1; Potency, µM (highest dose often 46.1 µM), usual class: cytotoxic; 1.4% of 400,000 active; AID 1347075, 2019; KB-3-1 viability, CellTiter-Glo ATP luminescence, 72 h; further: nearly all actives have a fitted effect of over 60% in size
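72 h, 37 °C compound treatment of KB-3-1 parental cells; CellTiter-Glo added, 10 min, luminescence read. Data corrected against DMSO-only plates and normalized before curve fitting.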
DT40 TDP1 no CPT – qHTS for Inhibitors of human tyrosyl-DNA phosphodiesterase 1 (TDP1): qHTS in cells in absence of CPT; DT40 Tdp1-/- hTDP1 cells, no CPT, ATP luminescence, 48 h; 15% of 420,000 active; Potency, µM (series often up to 46.2 µM), hits mostly inhibitors; further: nearly all actives have a fitted effect of over 55% in size
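Readout: luminescence from CellTiter-Glo after 30 min in the dark at RT. Cells: DT40 Tdp1-/- with stable hTDP1, 400/well. Exposure: compounds alone, ≥48 hr, 37 °C.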
TDP1 cell CPT – qHTS for Inhibitors of human tyrosyl-DNA phosphodiesterase 1 (TDP1): qHTS in cells in presence of CPT | chicken DT40 Tdp1-/-;hTDP1 cells + 20 nM CPT, ATP luminescence, 48 h | Potency, µM (titrated, usually from 46.2 µM), actives largely listed as inhibitors | 12% of 420,000 active | AID 686979, 2013; further: nearly all actives have a fitted effect of over 55% in size
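Chicken DT40 Tdp1-/- cells stably complemented with human TDP1 were seeded at 400 cells/well in medium containing 20 nM camptothecin, exposed to pin-transferred compounds, and grown at 37 °C for at least 48 hr. Viability was read as ATP luminescence.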
HT1080 IDH1KD tx – qHTS for induction of synthetic lethality in tumor cells producing 2HG: qHTS for the HT-1080-IDH1KD cell line; HT-1080 IDH1 knockdown viability, ATP luminescence, 48 h; Potency, µM (series often up to 46.1 µM), most hits filed as cytotoxic; 2% of 360,000 active
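Cytotoxicity counter-line: IDH1KD HT-1080, 48 h, CellTiter-Glo. Curves classed by r2, magnitude and activity.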
KB-V1 MDR tox – qHTS assay for MDR1-selective chemotherapeutics: Primary screen using the drug-selected MDR subline cells KB-V1; KB-V1 MDR cells viability, CellTiter-Glo, 72 h; Potency, µM (highest dose often 46.1 µM), usual class: cytotoxic; 3.4% of 400,000 active; further: nearly all actives have a fitted effect of over 60% in size
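Drug-selected KB-V1 cells, grown in DMEM lacking phenol red with 10% FBS, receive compound titrations; after three days at 37 degrees C, surviving cell ATP is quantified by CellTiter-Glo luminescence and responses normalized and curve-fitted.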
HT1080-NT tox – qHTS for induction of synthetic lethality in tumor cells producing 2HG: qHTS for the HT-1080-NT fibrosarcoma cell line. Potency, µM (top dose mostly 46.1 µM), hits mostly cytotoxic. AID 686970, 2013. HT-1080-NT fibrosarcoma viability, CellTiter-Glo ATP luminescence, 48 h. 1.6% of 360,000 active;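 further: NT is the 2HG producing partner of a matched IDH1 knockdown line; nearly all actives have a fitted effect of over 55% in size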
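Viability by CellTiter-Glo luminescence after 48 h compound exposure at 37C of HT-1080-NT cells (750/well, RPMI, 5% FBS). % activity scaled between DMSO wells and medium-only wells, then curve-fitted and categorized by curve class.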
Of the large screens only hits and unclear results are named; the others gave an inactive call. In the library only some 19% were active in any assay of this set; here they are far more common. The call rests on the fitted dose curve; in most records, active means well fitted curve in the direction sought with a large enough effect; inconclusive means small, poorly fitted or top-dose-only effect, or another doubt; inactive means no such curve, though single readings can be large; an effect the other way counts as inactive or inconclusive.

Cc1cc2nc(SCC(=O)Nc3ccccc3C(=O)O)[nH]c2cc1C	none
CCOC(=O)c1c(C)[nH]c(C(=O)COC(=O)C2(C)CC2(Cl)Cl)c1C (configuration not stated)	HT1080 IDH1KD tx inconclusive, KB-V1 MDR tox 13µM
O=C(CCOc1ccccc1F)N1CCN(c2ccccc2O)CC1	DT40 TDP1 no CPT 16µM, TDP1 cell CPT inconclusive
Cc1ccc(C(C)C)c(OCC(=O)NNC(=O)Nc2ccccc2)c1	DT40 TDP1 no CPT inconclusive, HT1080-NT tox inconclusive
Cc1ccc(S(=O)(=O)/N=C(\N)Nc2nc(C)c3ccccc3n2)cc1	KB-V1 MDR tox 9.2µM
CCN(CC)c1ccc(C(=C2C=CC(=[N+](CC)CC)C=C2)c2ccccc2)cc1	KB-3-1 cytotox 0.026µM, DT40 TDP1 no CPT 0.15µM, TDP1 cell CPT 0.16µM, HT1080 IDH1KD tx 1µM, KB-V1 MDR tox inconclusive, HT1080-NT tox 2.6µM
CC(C)[C@H](NC(=O)OC(C)(C)C)c1nnc(S(=O)(=O)Cc2c(F)cccc2Cl)o1	DT40 TDP1 no CPT 1.6µM, TDP1 cell CPT 1.2µM, HT1080 IDH1KD tx 4µM, KB-V1 MDR tox inconclusive, HT1080-NT tox 6.3µM
COC(=O)C1=CN(c2ccc(N3CCOCC3)cc2)C(N)=C(C#N)C1c1cccc(OC)c1OC (configuration not stated)	DT40 TDP1 no CPT inconclusive
CCN1C/C(=C/c2cccc([N+](=O)[O-])c2)C(=O)/C(=C/c2cccc([N+](=O)[O-])c2)C1	DT40 TDP1 no CPT 0.73µM, TDP1 cell CPT 0.58µM, HT1080 IDH1KD tx 3.3µM, KB-V1 MDR tox inconclusive, HT1080-NT tox 4.1µM
O=C(Nc1cc(Cl)cc(Cl)c1)N1CCCN(Cc2ccccc2)CC1	DT40 TDP1 no CPT inconclusive, HT1080 IDH1KD tx inconclusive, KB-V1 MDR tox inconclusive, HT1080-NT tox 20.6µM
Cc1nc(C(C)NC(=O)c2cc(COc3ccc(F)c(F)c3)on2)cs1 (configuration not stated)	KB-3-1 cytotox inconclusive, DT40 TDP1 no CPT inconclusive, TDP1 cell CPT inconclusive
Cc1ccc(C)c(N2CCN(c3cnn(-c4nc5ccccc5s4)c(=O)c3Cl)CC2)c1	DT40 TDP1 no CPT 9.2µM, TDP1 cell CPT 9.2µM
CCOC(=O)C1(Cc2ccccc2C)CCCN(C(=O)c2ccc(CSC)o2)C1 (configuration not stated)	DT40 TDP1 no CPT inconclusive, TDP1 cell CPT inconclusive
COc1ccc(C(=O)/C=C/Nc2ccc(S(=O)(=O)Nc3cc(OC)nc(OC)n3)cc2)c(OC)c1	DT40 TDP1 no CPT inconclusive
Cc1cc2ccccc2n1CCNC(=O)c1ccccc1F	DT40 TDP1 no CPT 16µM, TDP1 cell CPT inconclusive (no result: HT1080 IDH1KD tx, HT1080-NT tox)
N=C(N)SCCc1ccc(OCc2ccc([N+](=O)[O-])cc2)cc1	DT40 TDP1 no CPT inconclusive, TDP1 cell CPT 8.4µM (no result: KB-3-1 cytotox, HT1080 IDH1KD tx, KB-V1 MDR tox, HT1080-NT tox)
CCn1cc(C(=O)N[C@H](C(=O)NCCCn2ccnc2)C(C)C)c(=O)c2cc3c(cc21)OCO3	none
COc1cc2c(cc1OC)C(C)N(C(=O)c1ccc(C)o1)CC2 (configuration not stated)	KB-3-1 cytotox inconclusive, DT40 TDP1 no CPT 20.6µM, TDP1 cell CPT 25.9µM, HT1080 IDH1KD tx inconclusive, KB-V1 MDR tox 16.4µM, HT1080-NT tox inconclusive
CCN(CC)C(=O)C1=C(C)N(CCCOC)C(=O)C(CC(=O)NC2CCCC2)C1 (configuration not stated)	none
CCn1c(/C=C/c2cc(Br)ccc2O)nc2ccccc2c1=O	KB-3-1 cytotox inconclusive, DT40 TDP1 no CPT inconclusive, TDP1 cell CPT inconclusive
CC(CCc1ccc(O)cc1)N(C)CCc1ccccc1 (configuration not stated)	none
CCN(CC)S(=O)(=O)c1cc(NC(=O)C(C)N2CCN(Cc3ccc4c(c3)OCO4)CC2)ccc1C (configuration not stated)	KB-3-1 cytotox 13µM, DT40 TDP1 no CPT 5.2µM, TDP1 cell CPT 7.3µM, KB-V1 MDR tox 2.9µM
Cc1cc(NC(=O)Cc2ccccc2C)no1	TDP1 cell CPT 23µM
C[C@@H]1CN([C@H](C)CO)S(=O)(=O)c2ccc(Br)cc2O[C@H]1CN(C)C(=O)C1CCCCC1	KB-3-1 cytotox inconclusive, DT40 TDP1 no CPT 13µM, TDP1 cell CPT 26µM
Cc1[nH]c2ccccc2c1C(C[N+](=O)[O-])c1ccco1 (configuration not stated)	DT40 TDP1 no CPT inconclusive, TDP1 cell CPT inconclusive, HT1080-NT tox inconclusive
CC(=O)Nc1cc(-c2cccc(C(=O)N(C)C)c2)cn2c(-c3ccccc3)cnc12	DT40 TDP1 no CPT inconclusive, TDP1 cell CPT inconclusive
Cc1ccc(C(=O)Nc2nc(=O)n(C(=O)C3CC3)s2)cc1	DT40 TDP1 no CPT 16µM, TDP1 cell CPT 21µM, KB-V1 MDR tox inconclusive
COC(=O)c1c(-c2cccs2)csc1NC(=O)c1cc(OC)c(OC)c(OC)c1	DT40 TDP1 no CPT 5.8µM, TDP1 cell CPT 9.2µM (no result: KB-3-1 cytotox, HT1080 IDH1KD tx, KB-V1 MDR tox, HT1080-NT tox)
O=C(CCCn1c(=S)[nH]c2cc3c(cc2c1=O)OCO3)NCCc1ccccc1Cl	none

Bioassay records: PubChem BioAssay, National Center for Advancing Translational Sciences (NCATS)
